Results filed as inconclusive are left out. Active and inactive are the calls of the source. Unless noted, calls come from the whole dose curve; as a rule, active = well fitted inhibition curve with a large enough effect; inconclusive = small, poorly fitted or top-dose-only effect; inactive = flat fitted curve, though single readings scatter.
Test system: not listed separately
Assay: qHTS assay for small molecule agonists of retinoid X receptor alpha signaling (AID 588544; calls by dose curve;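 for activation: 0% = DMSO basal wells and 100% = reference agonist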)
Details: HEK293T RXRa-UAS-bla, beta-lactamase reporter, 18 h; 530 nm emission

SMILES | max response [%]
O=C1c2cccc(O)c2C(=O)c2c(O)cc(CO)cc21 | 11.8
C[C@]12CC[C@@H]3c4ccc(O)cc4CC[C@H]3[C@H]1CC[C@H]2O | 14
Cc1cc(O)c2c(c1)C(=O)c1cccc(O)c1C2=O | 0.103
OC[C@@H](O)[C@@H](O)[C@H](O)[C@@H](O)CO | -9.11

Biological target: Retinoic acid receptor RXR-alpha (Homo sapiens) (UniProt P19793)
Assay: as above
Details: HEK293T RXRa-UAS-bla, beta-lactamase reporter, 18 h; series mostly up to 76.7 µM; activation: at the top concentration

Sequence of Retinoic acid receptor RXR-alpha (Homo sapiens) (P19793 whole entry, looked up): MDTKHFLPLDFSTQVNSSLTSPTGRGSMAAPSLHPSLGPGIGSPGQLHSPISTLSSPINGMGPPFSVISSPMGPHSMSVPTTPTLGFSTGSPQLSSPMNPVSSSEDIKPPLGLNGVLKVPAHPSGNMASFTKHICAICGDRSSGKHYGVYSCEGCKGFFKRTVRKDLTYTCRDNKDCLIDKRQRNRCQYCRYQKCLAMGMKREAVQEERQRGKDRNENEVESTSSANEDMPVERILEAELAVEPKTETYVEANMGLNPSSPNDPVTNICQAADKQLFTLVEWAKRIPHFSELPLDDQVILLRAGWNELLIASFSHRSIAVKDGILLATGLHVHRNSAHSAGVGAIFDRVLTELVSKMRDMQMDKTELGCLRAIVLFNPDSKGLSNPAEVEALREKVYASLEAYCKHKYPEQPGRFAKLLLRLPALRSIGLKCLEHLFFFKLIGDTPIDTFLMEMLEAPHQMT

SMILES | activation
O=C1c2cccc(O)c2C(=O)c2c(O)cc(CO)cc21 | -5.46% (inactive)
C[C@]12CC[C@@H]3c4ccc(O)cc4CC[C@H]3[C@H]1CC[C@H]2O | -27.6% (inactive)
Cc1cc(O)c2c(c1)C(=O)c1cccc(O)c1C2=O | 5.84% (inactive)
OC[C@@H](O)[C@@H](O)[C@H](O)[C@@H](O)CO | 23.2% (inactive)

Biological target: Thyroid hormone receptor beta (Homo sapiens) (UniProt P10828)
Assay: qHTS assay for small molecule agonists of thyroid hormone receptor beta signaling (AID 588545; calls by dose curve;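 note: 0% = DMSO only and 100% = 10 nM T3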)
Details: TR-UAS-bla GripTite HEK 293, beta-lactamase ratio, agonist mode, 18 h, percent of T3 response, DMSO as zero; series mostly up to 76.7 µM; activation: at the top concentration
Procedure, shortened: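 Stimulation of a TR-driven beta-lactamase reporter was quantified in GripTite HEK 293 cells. Compound series ran for 18 hrs; curves were normalized to T3 and DMSO controls and fitted to yield EC50.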

Sequence of Thyroid hormone receptor beta (Homo sapiens) (P10828 whole entry, looked up): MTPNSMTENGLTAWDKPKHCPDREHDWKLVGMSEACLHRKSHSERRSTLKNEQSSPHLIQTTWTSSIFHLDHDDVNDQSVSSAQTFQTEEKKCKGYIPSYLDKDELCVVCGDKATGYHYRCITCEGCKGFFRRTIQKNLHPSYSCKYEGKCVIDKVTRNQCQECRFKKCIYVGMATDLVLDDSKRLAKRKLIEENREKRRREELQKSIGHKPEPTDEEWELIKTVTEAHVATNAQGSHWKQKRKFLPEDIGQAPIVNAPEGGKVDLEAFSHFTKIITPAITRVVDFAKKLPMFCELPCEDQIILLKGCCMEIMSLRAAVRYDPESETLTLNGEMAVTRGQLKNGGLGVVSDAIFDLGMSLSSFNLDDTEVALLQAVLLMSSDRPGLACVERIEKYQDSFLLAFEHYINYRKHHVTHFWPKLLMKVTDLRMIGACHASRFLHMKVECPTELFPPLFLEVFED

SMILES | activation
O=C1c2cccc(O)c2C(=O)c2c(O)cc(CO)cc21 | -2.89% (inactive)
C[C@]12CC[C@@H]3c4ccc(O)cc4CC[C@H]3[C@H]1CC[C@H]2O | -13.1% (inactive)
CC(C=CC1=C(C)CCCC1(C)C)=CC=CC(C)=CC(=O)Nc1ccc(O)cc1 | -5.13% (inactive)
OC[C@@H](O)[C@@H](O)[C@H](O)[C@@H](O)CO | -4.93% (inactive)

Test system: not listed separately
Assay: qHTS assay for small molecule antagonists of retinoid X receptor alpha signaling (AID 588546; active = well fitted inhibition curve with a large enough effect in the signal ratio, with a control signal flat, not every such curve was filed as active; the % refers to the signal ratio;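 note: cells stimulated with 9-cis-retinoic acid as agonist; % is set by controls: 0 for no effect and ±100 for the full control effect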)
Details: HEK293T RXRa-UAS-bla, beta-lactamase ratio, antagonist mode; measured here: W530 green channel, cytotoxicity proxy
Procedure, shortened: (§1)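 Beta-lactamase reporter inhibition, read as CCF4 fluorescence ratio (ex 405, em 460/530 nm) after 2 h at RT. HEK293T UAS-bla cells, 2500/well, were stimulated with 9-cis-RA at 500 or 100 nM final alongside test compound for 18 h at 37 C.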

SMILES | max response [%]
O=C1c2cccc(O)c2C(=O)c2c(O)cc(CO)cc21 | -0.0097
C[C@]12CC[C@@H]3c4ccc(O)cc4CC[C@H]3[C@H]1CC[C@H]2O | 6.57
Cc1cc(O)c2c(c1)C(=O)c1cccc(O)c1C2=O | -3.99
OC[C@@H](O)[C@@H](O)[C@H](O)[C@@H](O)CO | -4.07

Biological target: Retinoic acid receptor RXR-alpha (Homo sapiens) (UniProt P19793)
Assay: as above
Details: HEK293T RXRa-UAS-bla, beta-lactamase ratio, antagonist mode
Procedure, shortened: as §1

SMILES | max response
O=C1c2cccc(O)c2C(=O)c2c(O)cc(CO)cc21 | 15.1% (inactive)
C[C@]12CC[C@@H]3c4ccc(O)cc4CC[C@H]3[C@H]1CC[C@H]2O | -12.2% (inactive)
Cc1cc(O)c2c(c1)C(=O)c1cccc(O)c1C2=O | 11.5% (inactive)
OC[C@@H](O)[C@@H](O)[C@H](O)[C@@H](O)CO | -2% (inactive)

Biological target: Thyroid hormone receptor beta (Homo sapiens) (UniProt P10828)
Assay: qHTS assay for small molecule antagonists of thyroid hormone receptor beta signaling (AID 588547; active = well fitted inhibition curve with a large enough effect in the signal ratio, with a control signal flat, not every such curve was filed as active; the % refers to the signal ratio;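 note: cells stimulated with 0.4 nM T3 agonist during compound exposure; % is set by controls: 0 for no effect and ±100 for the full control effect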)
Details: TR-UAS-bla HEK293, beta-lactamase ratio, antagonist mode, 18 h
Procedure, shortened: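 Inhibition of T3-driven (0.4nM final) beta-lactamase reporter activity was measured over 0.59 nM to 92 uM compound after 18 h at 37 C. The cells were GripTite HEK293 TR-UAS-bla in charcoal/dextran-stripped serum, with CCF4 ratio read-out and IC50 from Hill fits.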

SMILES | activity change % (negative = inhibition)
O=C1c2cccc(O)c2C(=O)c2c(O)cc(CO)cc21 | 26.1% (inactive)
C[C@]12CC[C@@H]3c4ccc(O)cc4CC[C@H]3[C@H]1CC[C@H]2O | -1.66% (inactive)
Cc1cc(O)c2c(c1)C(=O)c1cccc(O)c1C2=O | 3.18% (inactive)
OC[C@@H](O)[C@@H](O)[C@H](O)[C@@H](O)CO | 1.79% (inactive)

Biological target: Luciferin 4-monooxygenase (Photinus pyralis) (UniProt P08659)
Assay: Biochemical firefly luciferase enzyme assay for NPC (AID 624030);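 note: purified P. pyralis luciferase at 10 nM with luciferin and ATP substrate; 0% = DMSO and -100% = full luciferase inhibition by PTC124 control; nearly all actives have a fitted effect of over 70% in size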
Details: purified P. pyralis luciferase, luminescence, 5 min; series mostly up to 58.6 µM; activity change, negative = inhibition: at the top concentration
Procedure, shortened: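 Direct inhibition of firefly luciferase enzyme (10 nM final, 50 mM Tris Acetate) assessed by luminescence within 5 minutes. Percent activity scaled between DMSO and PTC124 positive control, with concentration-effect curves classified by fit quality and response.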

Sequence of Luciferin 4-monooxygenase (Photinus pyralis) (P08659 whole entry, looked up): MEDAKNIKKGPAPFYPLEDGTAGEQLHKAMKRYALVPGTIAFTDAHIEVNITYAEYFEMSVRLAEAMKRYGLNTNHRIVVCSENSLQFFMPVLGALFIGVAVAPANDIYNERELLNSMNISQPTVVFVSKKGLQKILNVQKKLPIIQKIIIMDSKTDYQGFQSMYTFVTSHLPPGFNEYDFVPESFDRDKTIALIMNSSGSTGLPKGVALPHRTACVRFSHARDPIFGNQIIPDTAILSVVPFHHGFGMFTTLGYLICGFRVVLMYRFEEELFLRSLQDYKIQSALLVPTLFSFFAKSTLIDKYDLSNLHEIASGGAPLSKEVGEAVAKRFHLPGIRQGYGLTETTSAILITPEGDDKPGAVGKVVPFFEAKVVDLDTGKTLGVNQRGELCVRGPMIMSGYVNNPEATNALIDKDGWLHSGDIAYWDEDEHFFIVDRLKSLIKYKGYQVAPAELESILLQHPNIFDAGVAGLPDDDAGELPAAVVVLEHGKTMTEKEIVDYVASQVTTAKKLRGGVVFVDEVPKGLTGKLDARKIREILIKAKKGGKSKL

SMILES | activity change, negative = inhibition
O=C(O)C(=O)Nc1cccc(C2=NN=N[N]2)c1 | -7.23% (inactive)
CC1(C)[C@H](O[C@H]2O[C@H](C(=O)O)[C@@H](O)[C@H](O)[C@H]2O[C@@H]2O[C@H](C(=O)O)[C@@H](O)[C@H](O)[C@H]2O)CC[C@@]2(C)[C@H]1CC[C@]1(C)[C@H]2C(=O)C=C2[C@H]3C[C@@](C)(C(=O)O)CC[C@]3(C)CC[C@]21C | -15.5% (inactive)
CCCCCCCN(CC)CCCC(O)c1ccc(NS(C)(=O)=O)cc1 (configuration not stated) | 0.134% (inactive)
N[C@H]1CN(c2c(F)cc3c(=O)c(C(=O)O)cn(C4C[C@@H]4F)c3c2Cl)CC12CC2 (some centres not stated) | -0.878% (inactive)
COC1=C(OC)C(=O)C(CC=C(C)CCC=C(C)CCC=C(C)CCC=C(C)CCC=C(C)CCC=C(C)CCC=C(C)CCC=C(C)CCC=C(C)CCC=C(C)C)=C(C)C1=O | 0.937% (inactive)
Nc1nc2c(c(=O)[nH]1)N(C=O)[C@H](CNc1ccc(C(=O)N[C@@H](CCC(=O)O)C(=O)O)cc1)CN2 | 21.6% [at 24.9 µM] (inactive)
OCC(O)C(O)C(O)CO (configuration not stated) | 0.378% (inactive)
C[C@H]1C[C@H]2[C@@H]3CCC4=CC(=O)C=C[C@]4(C)[C@@H]3C(=O)C[C@]2(C)[C@@]1(O)C(=O)CO | 1.83% (inactive)
CCC(C(=O)O)C1CCC(C)C(C(C)C(O)C(C)C(=O)C(CC)C2OC3(C=CC(O)[C@@]4(CC[C@](C)(C5CC[C@@](O)(CC)C(C)O5)O4)O3)C(C)CC2C)O1 (some centres not stated) | 0.131% (inactive)
Nc1ccn(C2CO[C@H](CO)O2)c(=O)n1 (some centres not stated) | -0.408% (inactive)
CCCCCCCCCCCCCCCC(=O)OC[C@@H](NC(=O)C(Cl)Cl)[C@H](O)c1ccc([N+](=O)[O-])cc1 | -6.27% (inactive)
COc1ccc2c(c1OC)C(=O)OC2[C@H]1c2c(cc3c(c2OC)OCO3)CCN1C (some centres not stated) | 4.08% (inactive)
COc1ccc([C@@H]2CNC(=O)C2)cc1OC1CCCC1 | 0.525% [at 24.9 µM] (inactive)
Nc1ccn(C[C@@H](CO)OCP(=O)(O)O)c(=O)n1 | 0.775% (inactive)
Cc1onc(-c2ccccc2)c1C(=O)N[C@@H]1C(=O)N2[C@@H](C(=O)O)C(C)(C)S[C@@H]12 | 0.469% (inactive)
CCCCCCCCCCCC(CC1OC(=O)C1CCCCCC)OC(=O)C(CC(C)C)NC=O (configuration not stated) | -1.47% (inactive)
C#CCC(Cc1cnc2nc(N)nc(N)c2n1)c1ccc(C(=O)N[C@@H](CCC(=O)O)C(=O)O)cc1 (some centres not stated) | -3.68% (inactive)
O=C1c2c(O)cccc2[C@@H]([C@@H]2O[C@H](CO)[C@@H](O)[C@H](O)[C@H]2O)c2cc(CO)cc(O)c21 | -13.6% (inactive)

Source: PubChem BioAssay (NCATS)
